Among all 97,000 compounds or so, about 810 (0.84%) were called active. The entries come from a sample that favours actives as a whole. Unmarked numbers belong to inactive results. Rule as the data show it: active = inhibition above about 19%; inactive = the rest.
These molecules were tested against Focal adhesion kinase 1 (Homo sapiens) (UniProt Q05397) (assay: human PTK2 enzyme activity blockers – biochemical, primary screen (AID 727;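 also: 0% = DMSO and 100% = reference compound high control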)). Details: biochemical FAK kinase activity assay; hits give high values;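 tested at 7 µM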.
Chain of Focal adhesion kinase 1 (Homo sapiens) (Q05397 whole entry, looked up): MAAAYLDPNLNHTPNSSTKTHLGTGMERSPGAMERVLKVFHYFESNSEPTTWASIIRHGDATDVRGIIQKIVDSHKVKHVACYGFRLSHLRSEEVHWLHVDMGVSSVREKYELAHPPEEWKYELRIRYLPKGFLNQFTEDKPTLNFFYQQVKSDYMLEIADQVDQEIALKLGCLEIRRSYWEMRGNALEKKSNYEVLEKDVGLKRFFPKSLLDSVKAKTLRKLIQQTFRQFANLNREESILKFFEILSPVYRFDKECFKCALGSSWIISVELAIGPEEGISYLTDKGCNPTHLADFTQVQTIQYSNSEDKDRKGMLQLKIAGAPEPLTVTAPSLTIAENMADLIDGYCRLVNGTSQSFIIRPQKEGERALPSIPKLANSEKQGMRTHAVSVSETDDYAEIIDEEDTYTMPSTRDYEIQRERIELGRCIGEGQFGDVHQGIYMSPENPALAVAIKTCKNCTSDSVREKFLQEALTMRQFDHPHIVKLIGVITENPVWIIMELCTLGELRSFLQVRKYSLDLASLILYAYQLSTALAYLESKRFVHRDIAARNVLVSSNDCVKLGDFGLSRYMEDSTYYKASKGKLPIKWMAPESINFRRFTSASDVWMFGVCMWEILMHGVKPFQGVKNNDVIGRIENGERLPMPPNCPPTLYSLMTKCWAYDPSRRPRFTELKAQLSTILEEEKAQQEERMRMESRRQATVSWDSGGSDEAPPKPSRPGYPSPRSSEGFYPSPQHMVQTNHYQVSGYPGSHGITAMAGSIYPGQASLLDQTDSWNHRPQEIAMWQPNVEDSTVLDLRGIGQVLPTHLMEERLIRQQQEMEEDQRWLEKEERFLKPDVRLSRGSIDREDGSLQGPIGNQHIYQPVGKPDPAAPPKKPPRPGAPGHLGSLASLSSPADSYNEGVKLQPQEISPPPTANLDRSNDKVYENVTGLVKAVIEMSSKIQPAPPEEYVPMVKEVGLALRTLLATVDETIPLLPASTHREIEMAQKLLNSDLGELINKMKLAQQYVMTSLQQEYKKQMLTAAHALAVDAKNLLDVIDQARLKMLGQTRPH

Row | SMILES | inhibition
1 | Cc1ccc(S(=O)(=O)/N=C(/Nc2ccccn2)c2ccc(Cl)cc2)cc1 | -9%
2 | COC(=O)CN(C(=S)Nc1ccc(Cl)cc1)C1CC(=O)N(c2ccc(OC)cc2)C1=O (configuration not stated) | 1.24%
3 | OCCN(Cc1ccccc1)Cc1ccc(Cl)cc1 | 1.29%
4 | Cc1ccc(C(=O)N/C(=C/c2ccco2)C(=O)NCCc2c[nH]c3ccccc23)cc1C | 4.25%
5 | COCCn1c(C)cc(C(=O)CSc2ncnc3sc4c(c23)CCC4)c1C | 83.3% (active)
6 | Cc1ccc(OCC(=O)N/N=C/c2ccncc2)cc1 | 1.58%
7 | O=C1CCN(C(=O)Nc2ccccc2)N1 | -0.01%
8 | Cc1no[n+]([O-])c1COc1ccccc1/C=C1\NC(=S)NC1=O | 1.38%
9 | CCn1c(SCC(=O)Nc2nc(C)cs2)nnc1C(C)NC(=O)c1ccccc1 (configuration not stated) | -0.18%
10 | Cc1nn(-c2ccccc2)c(Cl)c1C(=O)Nc1ccccc1 | 1.43%
11 | C=CCn1c(=O)c2ccccc2n2c(SCC(=O)N3CCCc4ccccc43)nnc12 | 5.22%
12 | Nc1c(-c2ccc(F)cc2)cnc2ncnn12 | 19.1% (active)
13 | O=C(Nc1ccc(-n2ccnc2P(=O)(O)c2ccccc2)cc1)c1ccccc1Br | 22.8% (active)
14 | CC(=O)NS(=O)(=O)c1ccc(NC(=O)/C=C/c2ccccc2Cl)cc1 | -4.73%
15 | COc1ccc(C2(CNC(=O)C(c3ccccc3)c3ccccc3)CCOCC2)cc1OC | 1.78%
16 | Cc1c(NC(=O)c2cc(-c3ccc(Cl)s3)nc3ccccc23)c(=O)n(-c2ccccc2)n1C | 2.95%
17 | COC(=O)c1ccccc1NC(=O)CSc1nnnn1C | -1.15%
18 | CC(C)(C)C(=O)c1cnc(Nc2ccccc2)s1 | 4.36%
19 | CCN(CC)Cc1cc(C(C)=O)ccc1O | -1.48%
20 | N#C/C(=C\c1ccccc1)c1n[nH]c(Cn2cncn2)n1 | -0.5%
21 | CCOC(=O)c1cnc(-c2ccccc2)nc1Oc1ccc(C)cc1 | 4.12%
22 | CCN(CC)S(=O)(=O)c1cc([N+](=O)[O-])ccc1NNC(=O)Nc1ccccc1 | 22.7% (active)
23 | COc1ccc(C(=S)Nc2ccccc2)cc1 | -5.15%
24 | CCN(CC)c1nc(-c2ccccc2)cc(C(F)(F)F)c1C#N | 4.59%
25 | COc1cc(C(=O)Nc2nccs2)cc(OC)c1OC | -2.65%

Row | SMILES | inhibition
26 | CCNC(=O)c1sccc1-n1cccc1 | -1.65%
27 | CC1(C)C2CCC13CS(=O)(=O)NC3C2 (configuration not stated) | -2.12%
28 | FC(F)(F)c1nnc2sc(-c3ccco3)nn12 | -8.22%
29 | COC(=O)c1[nH]c2ccccc2c1NS(=O)(=O)c1ccc(OC)cc1OC | 0.04%
30 | COc1ccc(/C(N)=N/OC(=O)Oc2ccccc2)cc1 | 0.12%
31 | N#CC1=C(N)N(c2ccccc2)C2=C(C(=O)CCC2)C1c1ccccc1 (configuration not stated) | 0.57%
32 | CCCCOc1ccc(N(CC(=O)NCC2CCCO2)C(=O)CCC(=O)Nc2cc(C)ccn2)cc1 (configuration not stated) | -1.73%
33 | Cc1cccc(COc2ccccc2/C=N/Nc2ccc([N+](=O)[O-])cc2)c1 | 14.6%
34 | CCn1c(SCc2ccc(C)cc2)nnc1-c1nn(-c2ccccc2)ccc1=O | 3.11%
35 | Cc1nc(N2CCOCC2)nc2c1CCCC2 | -0.58%
36 | CCN(c1ccccc1)S(=O)(=O)c1ccc(C(=O)Nc2nccs2)cc1 | 1.43%
37 | OC(C#CCN1CCOCC1)(c1ccccc1)C1CCCCC1 (configuration not stated) | 0.89%
38 | CCOC(=O)c1c(NC(=O)CSc2nnc(CNc3ccc(C)cc3C)o2)sc(C)c1C | 0.35%
39 | Cc1cccc(NC(=O)C(C)N2C(=O)C3C4CC(C(Br)C4Br)C3C2=O)c1 (configuration not stated) | 3.39%
40 | CC1Cc2ccccc2N1C(=O)c1cc2sccc2n1Cc1ccccc1 (configuration not stated) | -0.85%
41 | CN(CCO)Cc1csc2ccc(Br)cc12 | -0.2%
42 | CCOC(=O)c1c(N)sc(C(C)=O)c1C | -0.36%
43 | Cc1c(NC(=O)CCCOc2ccccc2)cccc1[N+](=O)[O-] | 5.03%
44 | Cc1ccc(SCC(=O)NC(=O)NCc2ccco2)c(C)c1 | 6.63%
45 | Clc1ccccc1-c1cc(COc2ccc3ccccc3c2)no1 | 5.83%
46 | CCn1c(SC)nc(O)c(C(c2ccc(OC)c(O)c2)c2c(O)nc(SC)n(CC)c2=O)c1=O | -2.86%
47 | Cc1cccc(NC(=O)Cn2cc(C(=O)c3ccco3)c3ccccc32)c1 | -4.82%
48 | COc1ccc(C2CC(=O)Nc3sc(=N)c4c(N)c(C#N)c(N)nc4c32)cc1OC (configuration not stated) | -1.85%
49 | COc1nc(-c2ccc(Cl)cc2)ccc1-c1noc(-c2cccs2)n1 | -0.49%
50 | COC(=O)c1ccc(OCC(=O)NC(C)(C)C)cc1 | -0.09%

Row | SMILES | inhibition
51 | COc1ccc(CC(NC(C)=O)C(=O)N2CCN(C(=O)Nc3cccc(Cl)c3)CC2)cc1OC (configuration not stated) | -1.84%
52 | CNC(=O)CSc1nnnn1-c1ccc(C)cc1C | 2.36%
53 | Cc1nc2ccccc2c(-c2ccccc2)c1C(=O)c1ccccc1 | 0.7%
54 | CCN(CC)S(=O)(=O)c1ccc2c3c(cccc13)C(=O)S2 | 36% (active)
55 | Cn1c(SCC(=O)C(C)(C)C)nnc1-c1ccccn1 | -1.08%
56 | CCN1CCN(c2ccc([N+](=O)[O-])cc2C(=O)c2ccc(Cl)cc2)CC1 | -2.69%
57 | CN(CCc1ccccn1)S(=O)(=O)c1ccc2c3c(cccc13)C(=O)N2 | -2.74%
58 | CCC(C)NC(=O)CCCc1ccccc1 (configuration not stated) | 2.61%
59 | O=C(CSc1nnnn1-c1ccccc1)NCc1ccco1 | 5.37%
60 | COc1ccccc1N(C)S(=O)(=O)c1ccc(C(=O)N2CCC(C(N)=O)CC2)cc1 | -1.2%
61 | O=C1CSC2=NCN(c3ccccc3)CN12 | 3.72%
62 | Cc1nn(Cc2ccc(C(=O)N3N=C(C(F)F)CC3(O)C(F)F)cc2)c(C)c1[N+](=O)[O-] (configuration not stated) | -1.38%
63 | COC(=O)c1c(NC(=O)c2cccs2)sc2c1CCCC2 | -3.96%
64 | Cc1ccc2c(c1)N(CC(=O)N(Cc1ccccn1)Cc1ccco1)C(=O)C(C(C)C)O2 (configuration not stated) | 0.38%
65 | Cc1ccc(CN(N=Nc2nonc2N)c2nonc2N)c(C)c1 | -1.18%
66 | CCc1nnc(NC(=O)c2cccs2)s1 | -4.62%
67 | CN(C)/C(CN1CCCCC1)=C1\N=C(c2ccccc2)OC1=O | -3.3%
68 | O=C(O)CCC(=O)NCc1ccc(C(=O)O)cc1 | -0.4%
69 | CC(=NCc1ccc2c(c1)OCO2)C1=C(O)c2ccccc2C1=O | 6.12%
70 | Cc1nn(C)c(Oc2ccccc2)c1CCNS(=O)(=O)c1ccc(F)cc1 | 0.76%
71 | Cc1cccn2c(=O)c3cc(C(=O)N4COCC4(C)C)n(C)c3nc12 | 25.2% (active)
72 | Cc1cc(C)nc(-n2nc(C)cc2NC(=O)c2ccc(Br)o2)n1 | 19.6% (active)
73 | O=C(Cn1cc(/C=N/NC(=O)c2cccc(C(F)(F)F)c2)c2ccccc21)Nc1ccc(F)cc1 | -6.09%
74 | CCCCNC(=O)C1CCCNC1=O (configuration not stated) | -0.32%
75 | O=[N+]([O-])c1cccc(-c2nnc3c4ccccc4c4ccccc4n23)c1 | 17.7%

Row | SMILES | inhibition
76 | CCOc1ccc(NC(=O)CC2NCCNC2=O)cc1 (configuration not stated) | 0.06%
77 | Oc1ccc(-c2onc3ccc(Cl)cc23)cc1 | 5.87%
78 | O=C(Nc1ccccc1)c1cccnc1Nc1ccccc1 | 1.76%
79 | Cc1cc2cc3c(N)[nH]nc3nc2cc1C | 38.5% (active)
80 | O=C(NC1CCN(C(=S)NCc2ccco2)CC1)c1ccc(F)cc1 | 2.16%
81 | Cn1c(SCC(=O)N2CCCc3ccccc32)nc2ccccc2c1=O | 37.7% (active)
82 | Cc1ccccc1-n1c(C)cc(/C=N/NC(=O)c2ccc(CN3CCOCC3)cc2)c1C | 5.57%
83 | O=C(/C=C/c1ccco1)Nc1cccc(-c2nc3ccccc3[nH]2)c1 | 1.17%
84 | Fc1ccc(-c2ccc(-c3nn4c(-c5ccco5)nnc4s3)o2)cc1 | 19.2% (active)
85 | O=C(Nc1ccc(Cl)cc1)OCc1cc(-c2ccccc2)on1 | -6.39%
86 | CCc1ccccc1NC(=O)CSc1nnc([C@@H](NC(=O)OC(C)(C)C)C(C)C)o1 | -2.32%
87 | Cc1cc(C)c2c3c(sc2n1)C(c1ccccc1)C(C#N)=C(N)O3 (configuration not stated) | 1.94%
88 | COc1ccc(NC(=O)ON=C2c3ccccc3-c3ccccc32)cc1 | 35% (active)
89 | Cc1ccc(CNC(=O)COc2ccc(S(=O)(=O)NC(C)C)cc2)cc1 | -1.67%
90 | O=C(c1ccc2c(c1)C(=O)N(c1ccc(Cl)cc1)C2=O)N1CCN(c2ccccn2)CC1 | 22.9% (active)
91 | CCOC(=O)c1cc(C#N)c(N2CCCCC2)nc1-c1ccccc1 | 4.29%
92 | Cc1cccc(N2CCN(C(=O)c3cnn4c(C(F)F)cc(-c5ccccc5)nc34)CC2)c1C | 2.11%
93 | CNC(=O)c1csc(-c2ccccc2)n1 | -0.71%
94 | Nc1ccccc1SCc1cc([N+](=O)[O-])cc2c1OCOC2 | 0.81%
95 | CN(CC(=O)Nc1cccc2c1CCCC2)S(=O)(=O)c1ccc(Cl)cc1 | 2.06%
96 | CCOC(=O)c1cc(NC(=O)c2ccc(Cl)cc2)c(=O)oc1-c1ccccc1 | -2.61%
97 | Cc1cc(NC(=O)Nc2ccccc2)n(-c2ccccc2)n1 | -1.43%
